Experimental data published in PubChem BioAssay AID1347426 (Functional Genomics Laboratory (NCATS/FGL), 2020).
About 1,400 (4.5%) of roughly 31,000 sequences were called active.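 The calls were made as follows: active = median seed-adjusted z-score above 1 or below -1; inactive = the rest.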 The entries come from a sample that favours actives as a whole.

Assay: Novel Modifiers of Survival Motor Neuron (SMN) Protein: Gene Identification via Genome-wide siRNA Screen
Details: HEK293T SMN2-luciferase reporter, siRNA knockdown, 72 h; actives lie on both sides
Source text: Spinal muscular atrophy (SMA) is the most common neuromuscular autosomal recessive disorder and one of the leading genetic causes of infant death. SMA results from mutations inducing loss of function or deletion in the survival of motor neuron-1 gene (SMN1), leading to deficiency of the survival motor neuron (SMN) protein. Although a second nearly identical gene, SMN2, is retained in humans, its expression primarily produces an aberrantly spliced isoform that is largely unstable and quickly degraded. We performed a genome-wide RNAi screen using a cell-based reporter assay to identify genes and pathways that modulate SMN protein stability. The screen identified over 200 genes that led to the greatest increase or decrease in luciferase expression.
Using HEK293T cells stably expressing a luciferase reporter that combines the promoter and splicing based cassettes in tandem with the major portion of the native SMN2 cDNA with luciferase, we performed a genome-wide RNAi screen to identify modulators of SMN protein levels. Luciferase is expressed when full-length SMN protein is generated with luminescence signal proportional to SMN protein levels. Our luciferase-based reporter assay was used to screen Ambion Silencer Select Human Druggable Genome siRNA library (10418 genes, 3 unique siRNAs per gene) using lipid-based reverse transfection.
Briefly, 1 pmol of each siRNA was spotted to a well of a 384-well plate (Corning, Corning, NY) and 20 microL of serum-free DMEM containing […] of Lipofectamine RNAiMax (Life Technologies, Carlsbad, CA) was then added to each well. Transfected cells were maintained at 37 degrees C in 5% CO2 for 72 hours, 20 microL of ONE-Glo Reagent (Promega) was added to wells for luciferase quantification. Raw luminescence reads were normalized to Ambion(R) Silencer(R) Negative Control #2 siRNA, then log10 transformed. A robust statistical measure of median absolute deviation (MAD) to standardize siRNA activities from each screen. Common Seed Analysis was used to help prioritize clean hits as opposed to those appearing to arise from seed based off-target effects. Candidate modulators were defined as the genes having a MAD score greater than 1.0 or less than -1.0.

Sequence	median seed-adjusted z-score
GAUUUCUAAUUAACACAAUTT against POLR1D	-0.0409 (inactive)
GCCUUUACCCUUGAAGAAATT against ME3	0.166 (inactive)
GGAUAGUGAGGAUAAGGAATT against PPP1R15A	0.539 (inactive)
GCAGAAAAGAACAACUUGUTT against RAB11B	-0.857 (inactive)
CAAACGAUCUGAAGGUGAATT against AKTIP	-0.194 (inactive)
UGCGUUUUCUGAUAACUCATT against PTP4A2	-1.45 (active)
CUGCUCACCCUUUACAUCATT against KIF12	0.0971 (inactive)
GGAGUUUGAGGUAUACCUATT against IL6	-0.436 (inactive)
CAGCUGCUAUCAGAACGGATT against APBA2	1.66 (active)
GCUCAUAGGUAAGAAUUGUTT against NUBP1	-0.0975 (inactive)
GGGUCAUCCGAGAUUCUCATT against DLG5	0.467 (inactive)
CCACAUUGGUUACCACUAATT against ITGAV	1.17 (active)
CAGGCUACAGUGAACAGAATT against GNL1	0.154 (inactive)
GGCCUACAGCUGGAAGGAATT against CHRM1	1.1 (active)
GGGUGAUCGAGGACCCAAATT against COL8A1	-0.848 (inactive)
GGAGGUCAUUAAAACACCATT against HADH	1.11 (active)
CGGGUGCACUACUACAUCUTT against GBGT1	0.48 (inactive)
GAGUAUCCAUCGGUAUCUATT against ZBTB11	-0.105 (inactive)
CGGACAUUCGUGCAAAGAATT against PRPF6	-1.06 (active)
AGAGCAUUCACAAACUGAATT against RBM8A	0 (inactive)
CGUGCACAGAUAUUACGCATT against FIGNL1	-0.408 (inactive)
CAGCAUUCUUUAUCUCGUATT against FZD3	-0.0208 (inactive)
AACUUGUAUUCUUAGGUUUTT against SAR1A	0.0213 (inactive)
GCCUGAAACUGGAGCCUCATT against SLC3A2	-0.0428 (inactive)
CCAAGAGUGAUGCAGAGGATT against CABP4	0.146 (inactive)
GUCUAUGAAUUGGACAAGATT against PGAM1	-0.234 (inactive)
CGAGUGUCUUCACUACAAATT against IL3RA	-0.951 (inactive)
GCUGGUGACUGAGUUUUCATT against NOB1	-0.0844 (inactive)
GGAUCAGUUUGACAGUUUUTT against RNPEP	-0.236 (inactive)
CAACUGCAGCAGAUUCUAATT against MNAT1	-0.335 (inactive)
